The source of these data is PubChem BioAssay AID588676 (Johns Hopkins Ion Channel Center, 2011).

The whole screen tested about 310,000 compounds, of which about 3,900 (1.3%) were called active. This is one part of a sample in which actives are shown more often than they occur.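 How the source made its calls: active means calcium-response B-score plate-corrected more than 3 library SD below zero, starting fluorescence within 5 deviations, no agonist response on first addition; inactive means the rest.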

The target of this assay is Mas-related G-protein coupled receptor member X1 (Homo sapiens) (UniProt Q96LB2). As to the kind of experiment: blockade of BAM8-22-evoked MrgX1 calcium response – HEK293 cells, Fluo-4 calcium flux, primary screen (AID 588676).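 On B-score: peak minus trough fluorescence over baseline after final BAM8-22 challenge near maximal dose.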 The note with it: Fluo-4, BAM8-22 antagonism, at 10 µM; stronger effect = lower value. (In general: Calcium flux is commonly read through the fluorescence of an indicator in the cells.)
Mas-related G-protein coupled receptor member X1 (Homo sapiens), sequence (Q96LB2 whole entry, looked up): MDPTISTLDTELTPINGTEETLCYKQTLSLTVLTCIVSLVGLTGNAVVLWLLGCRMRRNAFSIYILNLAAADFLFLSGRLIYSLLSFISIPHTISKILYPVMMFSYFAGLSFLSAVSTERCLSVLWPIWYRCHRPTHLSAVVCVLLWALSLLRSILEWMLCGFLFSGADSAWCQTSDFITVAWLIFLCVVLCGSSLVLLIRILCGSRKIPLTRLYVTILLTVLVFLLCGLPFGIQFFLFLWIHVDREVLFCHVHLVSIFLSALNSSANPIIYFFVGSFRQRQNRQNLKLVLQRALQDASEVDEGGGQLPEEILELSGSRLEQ
Consider `CCOC(=O)C(O)(c1ccc(N=Cc2ccccc2O)c(C)c1)C(F)(F)F` (stereo not given), for which the B-score entry is “inactive”.

Turning to `COc1ccccc1N1CCN(C(CNC(=O)Oc2ccccc2)c2cccnc2)CC1` (stereo not given), the B-score result was “inactive”.

For the compound `CNCC(O)c1cc(F)c(OCc2ccccc2)c(OCc2ccccc2)c1F` (stereo not given), the B-score result was “inactive”.

Regarding `CCCCCn1c(=O)c(C(=O)NCc2ccccn2)c(O)c2ccccc21`, the B-score result is “inactive”.

Turning to `O=C(CN1CCCCC1)Nc1ccc(Br)cc1C(=O)c1ccccc1Cl`, the B-score result was “inactive”.

Regarding `O=C(CCN1CCCCC1)NCC(=O)Nc1ccc(Br)cc1C(=O)c1ccccc1`, the B-score is -5.59 (active).

As to `CCCCCn1c(=O)c(C(=O)NCc2ccccc2)c(O)c2ccccc21`, the B-score is -6.52 (active).

On to `COc1ccc(-c2nc(CS(=O)CC(=O)N3CCC4(CC3)OCCO4)c(C)o2)cc1` (stereo not given), for which the B-score entry is “inactive”.

Regarding `CCOC(=O)C1=C(C)OC(N)=C(C(=O)OC)C12C(=O)Nc1ccc(Br)cc12` (stereo not given), the B-score entry was “inactive”.

Take `COc1ccccc1C1=NCc2nnc(CSC)n2-c2ccc(Cl)cc21`: the B-score entry is “inactive”.

On to `Cc1cccc(NC(=O)N2CC3CC(C2)c2cccc(=O)n2C3)c1` (stereo not given), for which the B-score entry was “inactive”.

In the case of `CCCCCCCCCCCCn1ccc(=N)cc1`, the B-score was -5.32 (active).

On to `COc1ccc(NC(=O)N2CCC3(CC2)OCCO3)c(OC)c1`, for which the B-score result is “inactive”.

For `CCCCn1c(=O)c(C(=O)Nc2ccccc2Cl)c(O)c2ccccc21`, the B-score entry is “inactive”.

As to `COC(=O)C1=C(c2cc3ccccc3o2)C[C@@H]2CC[C@H]1N2C(=O)NC1CCCCC1`, the B-score entry was “inactive”.

Turning to `Cc1ccc(-n2c(O)c(C=NCC3CCCO3)c(=O)[nH]c2=O)c(C)c1` (stereo not given), the B-score entry is “inactive”.

On to `CN1CCN(C(=S)SCC(=O)Nc2ccc(Cl)cc2C(=O)c2ccccc2)CC1`, for which the B-score result was “inactive”.

As for `CCOC(=O)C1SC2(C(F)(F)C(F)F)CC1(O)c1c(c(OC)c3occc3c1OC)O2` (stereo not given), the B-score entry is “inactive”.

Consider `COc1ccc(S(=O)(=O)NCc2ccc(C(=O)N3CCC4(CC3)OCCO4)cc2)cc1`, for which the B-score is -6.08 (active).

As to `CC(C)c1ccc(OCC(=O)N2CCN(C)CC2)c(Br)c1`, the B-score entry is “inactive”.
